Assay results taken from ChEMBL document CHEMBL3988442, “University of Dundee, Small-Polar-MMV Screening Library” (2021).
Hit rate of the full screen: of about 48,000 compounds, about 13,000 (27%) showed an effect of 50% or more. The list shows a part of the results.

test system: Wolbachia pipientis; assay: Anti-Wolbachia Cell-Based Screen; assay type: functional; set-up: scale not given: in the data most compounds retested in dose-response had high values; conditions: 5 µM

| SMILES | Percent Effect |
| --- | --- |
| Cc1cnn(CCNCC(=O)Nc2ccc(Br)cn2)c1 | -4.986% |
| COc1c(C2CCCN2C(=O)c2ccc3[nH]cnc3c2)c(C)nn1C (stereo not given) | 128.2% |
| CCOc1ccccc1C1=CCN(C(=O)C2CCN(C)C(=O)C2)CC1 (stereo not given) | 103.5% |
| Cc1cc(-c2c(C)c(-c3cnn(C)c3)nc(N)c2C#N)oc1C | 17.25% |
| CC(C)(C)c1nnc2n1C(C(=O)N1CCOCC1)CC2 (stereo not given) | 111.9% |
| CNC(=O)CCNC(=O)c1cccc(Cn2nc(C)cc2C)c1 | -10.69% |
| CC(C)(C)OC(=O)Cn1cccc(S(=O)(=O)N2CCCC2)c1=O | 1.983% |
| CC(C)NC(=O)NC[C@H]1OC[C@@H](NCc2ccc(F)cc2)[C@@H]1O | 8.979% |
| NC(=O)CSc1ccccc1NCc1nc(Cc2ccccc2)no1 | -16.37% |
| COc1ccc(CC(=O)NC2(C)CCS(=O)(=O)C2)cc1F (stereo not given) | 7.488% |
| CNC(=O)C1CCN(Cc2cc3c(cc2O)CCC3)CC1 | 6.264% |
| Cc1ccc(-c2nc(CN(Cc3cccs3)C3CCS(=O)(=O)C3)cs2)o1 (stereo not given) | 4.898% |
| CCCNC(=O)CSc1nnc2[nH]c(=O)cc(CC)n12 | -17.32% |
| CC(C)c1cc(NC(=O)c2ccc(NC3CC3)nc2)[nH]n1 | -1.016% |
| COc1ccccc1NC(=O)C1(c2ccccc2)CCOCC1 | 98.14% |
| Cc1nc(C)c(C(=O)N2CCc3nnc(C4CCCCN4C)n3CC2)s1 (stereo not given) | 78.92% |
| CC(O)c1cn(CC2CCN(C(=O)CN(C)C(C)C)CC2)nn1 (stereo not given) | -14.32% |
| CC(NC(=O)Nc1cc(F)cc(F)c1)c1nc[nH]n1 (stereo not given) | -15.42% |
| CCSc1cc(C(=O)NCCC(=O)Nc2ccccn2)ccn1 | -16.79% |
| CSc1nccc(NCC2CNCCO2)n1 (stereo not given) | 3.575% |
| CN(C)C(=O)COCc1nnc2n1CCN(Cc1ccoc1)C2.O=C(O)C(F)(F)F | -2.89% |
| COc1c(C(=O)N2CCNC(=O)C2)cnc2c1c(C)nn2C | 124.2% |
| CC(C)CN1CCn2c(nc3cc(C(=O)NC(C)C)ccc32)C1 | 121.2% |
| Cc1n[nH]c(SCC(=O)NC(c2ccccn2)C(C)C)n1 (stereo not given) | 0.231% |
| COCCN1CCCC2(CCN(c3nc(C)nc4c3CCC4)C2)C1=O (stereo not given) | -6.714% |

| SMILES | Percent Effect |
| --- | --- |
| COCc1cccc(NC(=O)N(C)Cc2ncc(C)c(OC)c2C)c1 | -2.673% |
| Cc1nc(CC(=O)N2c3ccccc3OCC2C)cs1 (stereo not given) | -16.16% |
| Cc1n[nH]c(C)c1NC(=O)CN(CC(O)c1ccc(F)cc1)C1CC1 (stereo not given) | -1.217% |
| CC(=O)N(Cc1ccoc1)C1CCCCC1 | 5.985% |
| CC(C)Oc1ccc(CN2CCC(Cc3nnc(CO)n3C)CC2)cc1 | -3.16% |
| Cc1ccn(-c2ccc(NCc3cccnc3N3CCCCC3)nn2)n1 | -6.636% |
| CN(C)C(=O)CN1CCN(Cc2coc(-c3cccc(F)c3)n2)CC1 | 102.1% |
| Cc1nc(Cn2c3c(ccc2=O)CC(NC(N)=O)CC3)cs1 (stereo not given) | 99.56% |
| CN(C)C(=O)N1CCC2(CC1)CCN(c1ncccn1)C2.O=C(O)C(F)(F)F | 115.8% |
| Cc1cnn(CCNCC(=O)NC(C)c2ccc3c(c2)OCCO3)c1 (stereo not given) | 97.89% |
| COCC(NC(=O)c1cc(NC(C)=O)ccc1Cl)c1ccccn1 (stereo not given) | -0.4749% |
| c1cnn(CC2CCCCN2c2ncnc3sccc23)c1 (stereo not given) | -1.869% |
| O=C(NCC1CC1)C1CCC2(CCN(C(=O)c3ccncc3)CC2)O1.O=C(O)C(F)(F)F (stereo not given) | 111.8% |
| Cc1nn(C)c2cn(C(C)C(=O)NCc3cccnc3)nc12 (stereo not given) | 6.41% |
| O=C(c1cccnc1)N1CCc2c(COCC3CC3)cncc2C1 | 11.19% |
| Cc1cccc2cc(CN3CCC(O)(CN4CCCC4)CC3)c(=O)[nH]c12 | -13.98% |
| O=C(NS(=O)(=O)c1cnn(-c2ccccc2F)c1)c1ccoc1 | 8.506% |
| CC(NC(=O)NCCn1ccnc1)c1ccc2c(c1)NC(=O)CO2 (stereo not given) | -0.9133% |
| Cc1noc(C)c1CNC(=O)c1cn(CCC2CCCCN2)nn1 (stereo not given) | -0.3777% |
| Cn1ccnc1SCC(=O)NCCC1CCCO1 (stereo not given) | 1.622% |
| Cn1cccc1CN1CCC2(CC1)CN(c1ccccc1)C(=O)CO2.O=C(O)C(F)(F)F | 80.65% |
| O=C(C1CC=CC1)N1CCc2ncnc(-c3ccncc3)c2CC1 | 8.097% |
| Cc1cc(=O)[nH]c(=O)n1COCCOCc1ccccc1 | 87.63% |
| Cc1cc(NC(=O)CNCc2csc(-c3cnccn3)n2)ccc1Cl | -4.536% |
| CN1CCN(Cc2cccc(NCc3ncc[nH]3)c2)CC1 | -6.689% |
